The sample as a whole holds a higher share of hits than the screen did.
HTT ATP protect = cytoprotection in Huntington HTT-Q103 PC12 cell model. PC12 HTT-Q103 induced, cytoprotection, ATP luminescence, 40 h. Potency, µM (doses to about 56.4 µM), actives largely listed as activators. actives 0.14% (n = 230,000); further: nearly all actives have a fitted effect of over 45% in size
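Stable PC12 Q103-GFP cells in serum-supplemented, phenol red-free DMEM; induction by tebufenozide at 100 nM final; compound dose series; cell viability quantified luminescently from ATP.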
PNC inhibitor = perinucleolar compartment assembly inhibition. activity change (PNC), negative = inhibition, % at 10 µM. actives 3.1% (n = 140,000). PC3M PTB-GFP, PNC prevalence imaging, 16 h; stronger effect = lower value;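 active means readout at or below -70, meaning at least 70% loss of cells showing the perinucleolar compartment, a nuclear body marking cancer cells; inconclusive means readout between -30 and a set limit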
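PC3M cells stably expressing PTB-GFP, 750–1000 cells/well, treated 16 h at 37 °C with compound (23 nl of library stock), in duplicate. After paraformaldehyde fixation and Hoechst stain, imaged at 20x; PNC prevalence scored by image analysis.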
HTT aggregate = reduces HttQ103-GFP aggregates in PC12 cells. PC12 HttQ103-GFP aggregates, Acumen cytometry, 40 h. Potency, µM (highest dose often 46.1 µM), hits mostly inhibitors. actives 1.1% (n = 220,000); further: nearly all actives have a fitted effect of over 60% in size
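Steps: seed 1500 PC12 HTTQ103-GFP cells/well; add tebufenozide, 100 nM final; add compound titration; add ATPLite reagent; quantify GFP aggregates by laser scanning cytometry.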
A number is an active result; i = inactive; ? = inconclusive; nt = not tested or not shown; [ ] = remark or other dose. Unless noted, the call rests on the fitted dose curve; in most records, active means well fitted curve in the direction sought with a large enough effect; inconclusive means small, poorly fitted or top-dose-only effect, or another doubt; inactive means no such curve, though single readings can be large; an effect the other way counts as inactive or inconclusive.

SMILES	HTT ATP protect	PNC inhibitor	HTT aggregate
CSCCOC(=O)c1[nH]c2c(c1C)C(=O)CC(c1ccco1)C2 (centres undefined)	i	-90	i
COc1cccc(CNn2c(-c3cccc(C)c3)nc3ccccc3c2=O)c1	i	i	?
CCN1CCCC1CNS(=O)(=O)c1cccc(C(F)(F)F)c1 (centres undefined)	i	nt	i
O=C(Nc1ccccc1)Nc1ccc(F)c([N+](=O)[O-])c1	i[10 µM]	i	?
CC(Nc1c([N+](=O)[O-])c(=O)oc2ccccc12)c1ccccc1 (centres undefined)	i[10 µM]	nt	i[9.22 µM]
COc1ccc(NS(=O)(=O)c2ccc(Oc3ncccn3)cc2)cc1	i	?	11µM
NS(=O)(=O)c1ccc(NNC(=O)c2ccc(F)cc2F)cc1	i[10 µM]	nt	i[9.22 µM]
Nc1nnc(Cc2ccc(Cl)c(Cl)c2)s1	i	i	5.6µM
CCSC1=C(C#N)C(c2ccc(C)s2)CC(=O)N1 (centres undefined)	i	i	i
O=C(c1cccs1)N1CCN(Cc2ccncc2)CC1	i[10 µM]	?	i
O=c1[nH][nH]cc1C=Nc1ccc(Cl)cc1Cl	i	nt	i
Cc1occc(=O)c1OC(=O)Nc1ccc(Cl)c(Cl)c1	nt	-113	?
CCOc1ccc(-n2nnc3c(=O)n(C/C=C/c4ccccc4)cnc32)cc1	i[10 µM]	-88.8	i
CN(C)/C=N/c1c(C#N)cnn1C	i	nt	i
O=C(NCc1ccccn1)c1ccc(Cn2cc(Br)cn2)o1	i[0.074 µM]	i	i
CCc1c(C(=O)NNC(=S)NCc2ccccc2)csc1C	i[10 µM]	i	i
Cc1ccccc1NC(=O)c1ccc(-c2ccc(Cl)cc2Cl)o1	i	i	i
COC(=O)c1[nH]c2c(c1C)C(=O)CC(c1cc(OC)ccc1OC)C2 (centres undefined)	i[10 µM]	?	i
CCOc1ccccc1CNn1nnnc1N	i[10 µM]	i	i
CN(Cc1ccccc1)c1oc(COc2ccccc2F)nc1C#N	i	i	?
CC(=O)C1=C(C)NC(SCC(=O)c2ccc(-c3ccccc3)cc2)=C(C#N)C1c1cccnc1 (centres undefined)	i	i	i
CCN1C(=O)[C@@H]2[C@H]3C(=CC[C@H]2C1=O)C(=O)[C@H]1OC1[C@H]3O (some centres undefined)	2.82µM	nt	nt
Cc1ccc(CN2CCc3c(OCc4ccc(F)cc4)cccc3C2=O)cc1	i[10 µM]	i	?
CCOC(=O)c1[nH]c2ccccc2c1NC(C)=O	i[10 µM]	nt	i[9.22 µM]
Cc1ccc(SC(C)C(=O)NC(N)=O)c(C)c1 (centres undefined)	i[10 µM]	nt	i
SMILES	HTT ATP protect	PNC inhibitor	HTT aggregate
Cc1nc2ccccc2c(=O)n1NC(=O)Nc1ccccc1	i[1.9 µM]	i	i
Cc1ccc2c(c1)COc1c3ccc(C(=O)N4CCOCC4)cc3nn1-2	i[10 µM]	nt	i[9.22 µM]
CCOc1ccccc1NC(=O)CCNC(=O)c1ccc(Cl)cc1	i	nt	i
CCN(C(=O)Nc1ccccc1)c1ccccc1	nt	i	i
Cc1cc(=O)[nH]c(N/N=C/c2cn(CCC#N)nc2-c2ccccc2)n1	nt	nt	i
CN(c1ccccc1C(=O)Nc1ccc2c(c1)OCCO2)S(C)(=O)=O	i[0.074 µM]	i	i
Cc1ccccc1Cn1nc(C)c(NC(=O)/C=C/c2cnn(C)c2)c1C	nt	-114	i
COc1ccc(S(=O)(=O)NC2(C(F)(F)F)N=C(c3ccccc3)NC2=O)cc1 (centres undefined)	nt	-113	i
N#CCCn1cc(/C=N/NC(=O)c2ccncc2)c(-c2ccccc2)n1	i[10 µM]	-84	i
O=c1[nH]c(=S)c2ncn(-c3ccccc3)c2[nH]1	i[10 µM]	nt	i[9.22 µM]
Cc1cc(C(=O)N/N=C/c2cccnc2)n[nH]1	i[10 µM]	nt	i[9.22 µM]
Cc1sc2ncnc(N/N=C/c3ccc(O)cc3)c2c1C	i[10 µM]	i	i
C[C@@H](C(=O)N[C@H](C(=O)O)c1ccccc1)n1nnc2ccccc2c1=O	i[0.074 µM]	-112	i
O=C(N/N=C/c1cccs1)c1cc(-c2ccncc2)nc2ccccc12	nt	-109	i
Cc1cc(C)c(NC(=O)NC2CCCCC2)c(C)c1	nt	-113	i
COc1ccccc1NC(=O)c1oc2ccc(C)cc2c1C	i	-80	i
CCCCCCCCCCCCCCCC[n+]1ccc(/C=N/O)cc1	i[10 µM]	i	8.9µM
CCCCC/C=C\C/C=C\CC1OC1C/C=C\CCCC(=O)O (centres undefined)	i	nt	nt
O=C(c1cccc(F)c1)N1CCC2(CCN(Cc3ccncc3)CC2)CC1	i	nt	nt
Cc1cccc(-c2nnc3n2N=C(c2ccc(Br)cc2)CS3)c1	i	i	i
Cc1cccc(/C(N)=N/OC(=O)Cc2cccs2)c1	i	i	i
O=P(CCCCCCCCCP(=O)(c1ccccc1)c1ccccc1)(c1ccccc1)c1ccccc1	i	i	11µM
Cc1cc(C)nc(NS(=O)(=O)c2ccc(NC(=O)CN3C(=O)c4ccccc4C3=O)cc2)n1	i	-92.4	i
COc1ccc(OCC(=O)NNC(=O)c2cccs2)cc1	i	i	i
Cc1cccc(Oc2nc(CN3CCOCC3)nc3sc4c(c23)CCCC4)c1	i[10 µM]	-104	i
SMILES	HTT ATP protect	PNC inhibitor	HTT aggregate
O=C1CC(N2CCCN(C3CC(=O)N(c4ccc(F)cc4)C3=O)CC2)C(=O)N1c1ccc(F)cc1 (centres undefined)	i[0.074 µM]	i	?
CC(=O)Nc1ccc(OCC(O)CN2CCN(c3cccc(Cl)c3)CC2)cc1 (centres undefined)	i[10 µM]	i	i
CC(C)(C)c1ccc(-c2c(C#N)c(N)nc3c2CCCC3)s1	i	i	i
O=S(=O)(Nc1cc(Sc2cccc3cccnc23)c(O)c2ccccc12)c1ccc(F)cc1	nt	-118	22µM
CC(Nc1cc(N2CCOCC2)ccc1[N+](=O)[O-])c1ccccc1 (centres undefined)	i[10 µM]	i	i
OC(C#Cc1ccccn1)c1cccs1 (centres undefined)	i	i	5µM
Oc1nc(Nc2cccc(Cl)c2)sc1/C=C1\C=Nc2ccccc21	i[10 µM]	i	8.9µM
CCn1cc(C(=O)NCc2ccco2)c(=O)c2cc(S(=O)(=O)N3CCC(C)CC3)ccc21	i[0.074 µM]	i	?
O=C1CC(N2CCCCC2)C(=O)N1c1ccccc1 (centres undefined)	i[10 µM]	-100	i
Cn1ncc([N+](=O)[O-])c1C(=O)Nc1ccc(-c2nc3ccccc3[nH]2)cc1	i[10 µM]	i	i
CN(C)c1ccc(-c2nc(N(C)Cc3ccco3)c3ccccc3n2)cc1	i	nt	nt
Cc1occc1C(=O)N/N=C/C=C/c1ccccc1[N+](=O)[O-]	i	nt	i
CCOC(=O)c1cnc(SC)nc1Sc1ccccc1Cl	i	-104	i
Cc1ccccc1-n1c(SCC(=O)c2c(N)n(C)c(=O)n(C)c2=O)nc2sc3c(c2c1=O)CCCC3	i[1.9 µM]	?	i
COc1ccc(Nc2oc(COc3ccc(OC)cc3)nc2C#N)cc1	i[1.9 µM]	?	i
Cc1ccc(NC(=O)C2CC(=O)n3c(nc4ccccc43)N2)cc1Cl (centres undefined)	i	nt	i
N#CC(C#N)=Cc1ccc(NC(=O)c2ccc(Br)cc2)cc1	i[10 µM]	nt	i[9.22 µM]
Cc1ccc(-c2cn(-c3ccccc3)c3[n+]2CCCS3)cc1	i[10 µM]	i	1.8µM
Cc1cccnc1Nc1ncnc(N)c1[N+](=O)[O-]	i	nt	i
Cc1[nH]c2ccccc2c1C(=O)CN1CCCCC1C (centres undefined)	i	-96	i[9.22 µM]
